Assay results taken from ChEMBL document CHEMBL4513216, “Probing the Open Global Health Chemical Diversity Library for Multistage-Active Starting Points for Next-Generation Antimalarials” (ACS Infect Dis, 2020).
Out of some 69,000 compounds screened, about 8,600 (12%) showed an effect of 50% or more. This excerpt belongs to a sample that is enriched for strong results.

System: Plasmodium berghei
Test: Screen against P. berghei liver stage (PbLuc), transformed with Luciferase, at 10uM
Type: functional, HepG2
Details: tested at 10 uM

Row | SMILES | INHIBITION [%]
1 | Cc1nn(CC(=O)Nc2ccon2)cc1Br | 20.1
2 | Cc1ccnc(SCC(=O)Nc2csc3nc(=O)c(C)nn23)n1 | 72.8
3 | CN(CC(=O)NC(C)(C)C)C(=O)C1CC(c2cccc(F)c2)=NO1 (stereo not given) | -29.1
4 | CCS(=O)(=O)N1Cc2ccccc2CC1C(=O)OCc1c(C)noc1C (stereo not given) | -16.3
5 | CCc1cnc(CN2CCC(N(C)Cc3noc(C4CC4)n3)C2)o1 (stereo not given) | 23.4
6 | COc1ccc(OCc2cc(C(=O)N3CCC(O)CC3)n[nH]2)c(Cl)c1 | -3.75
7 | O=C([C@H]1CC[C@@H]2[C@@H](CCN2Cc2ccsc2)O1)N1CCOCC1 | -45.5
8 | O=c1cc(N2CCNCC2)cnn1CCCn1cccn1 | 49.9
9 | CC(C)COCC(NC(=O)c1ccccn1)c1ccco1 (stereo not given) | 8.25
10 | Fc1ccc(CNC2CCN(CCc3ccncc3)CC2)cc1F | 21.5
11 | CNC(=O)[C@@H]1C[C@@H](N)CN1Cc1ccc2cccc(OC)c2n1 | 55.5
12 | Cc1cnc(N2CCN(C)CC2)nc1-c1ccnn1C | 16.3
13 | CNC(=O)c1cc2c(nc1NCC1CC1)CCN(c1ncccn1)CC2 | -17.1
14 | Cc1nc(C2CCCN(C(=O)c3cccc(S(C)(=O)=O)c3)C2)no1 (stereo not given) | 51.3
15 | N[C@@H]1c2ccccc2C2(CCN(C(=O)c3ccccc3O)CC2)[C@H]1O | -5.395
16 | O=C(NC1CCCCC1)C1CCCN(C(=O)Nc2ccccn2)C1 (stereo not given) | 66.1
17 | Cc1sc2ccccc2c1S(=O)(=O)NCCNC(=O)C(C)C | -35
18 | FC(F)Oc1ccc(CNCc2cc(Br)c3c(c2)OCO3)cc1 | 80.8
19 | O=C(CC1CCCC1)N1C[C@@H]2CCN(c3cccnc3)C[C@@H]2C1 | 60.7
20 | NC(CC1CCCC1)c1ccc(Oc2ccccc2)cc1 (stereo not given) | 80.1
21 | CCNc1cc2c(nn1)CCN(C(=O)C1Cc3ccccc3O1)C2 (stereo not given) | 18.6
22 | CN(Cc1cc2n(n1)CCN(C(=O)[C@H]1CCCO1)C2)Cc1nccs1 | 50.3
23 | CNc1cc(C2CN(CC(=O)N(C)C)CCO2)nc(C)n1 (stereo not given) | 14.7
24 | CCN(Cc1ccc(C)o1)C(=O)C(C)n1ccnc1C(C)C (stereo not given) | 13
25 | CC(CNC(=O)c1c[nH]nn1)Oc1cccc(Br)c1 (stereo not given) | -15

Row | SMILES | INHIBITION [%]
26 | CCS(=O)(=O)N1CCc2c(cccc2NCc2nc(C)c(C)o2)C1 | 52.6
27 | Cc1nc(C)c(-c2ccn(CC(=O)Nc3cnn(C)n3)n2)s1 | 82.4
28 | CN(Cc1ccc(F)cc1)CC1(O)CCN(C(=O)c2ccncc2)C1 (stereo not given) | 27.8
29 | Cc1cc2c(N3CCC(N(C)Cc4nccs4)CC3)ncnc2s1 | 87.5
30 | c1ccc(O[C@@H]2CC[C@H]3[C@H]2OCCN3CC2CCOCC2)nc1 | 56.1
31 | COCCN1CCC(NCc2ccc(C#N)cc2)C1 (stereo not given) | 57.4
32 | Cc1cccc(N2CC3(CCN(C(=O)NC(C)C)C3)CC2=O)c1 (stereo not given) | 14.6
33 | Cc1ccc(O)c(CN2CCCCC2CCN2CCOCC2)c1 (stereo not given) | 30.3
34 | CCc1c(C(=O)O)nnn1-c1cc(C)ccc1C | -7.83
35 | O=C(CC1CCN(c2ncnc3cccc(F)c23)CC1)N1CCCC1 | -18.5
36 | CN(CC(=O)NCCCOc1ccc(F)cc1)c1ccc(C#N)cn1 | 3.84
37 | COc1ccc2c3c1CN(C(=O)N(C)C)CC3=CC(C)(C)CO2 | 25.3
38 | CSc1ncc(Cl)c(C(=O)NC(Cc2ccccc2)C(=O)O)n1 (stereo not given) | 36.7
39 | O=C(CSc1nnc(N2CCCC2)s1)NC(=O)Nc1ccccc1 | -22.405
40 | c1coc(CN2CC[C@H]3O[C@@H](COCC4CC4)CC[C@H]32)c1 | 53.9
41 | CC(C)c1nc(CN(C)C2CCCN(c3cccnn3)C2)no1 (stereo not given) | 18.2
42 | Cc1cn2nc(N3CCn4c(nnc4C(C)C)C3)sc2n1 | 7.81
43 | Cc1nn(C)c(Cl)c1C1CCCN1C(=O)c1cnccn1 (stereo not given) | 25.1
44 | CC(C)N1CC(C(=O)NCc2cccnc2-n2cccn2)CC1=O (stereo not given) | 6.2475
45 | COc1ccc(-c2noc(CN3CC(n4cccn4)C3)n2)c(OC)c1 | -18
46 | Cn1cc(CN2CCCC3(CCCCN3S(C)(=O)=O)C2)cn1 (stereo not given) | 18.3
47 | CCc1nccn1-c1cccc(C2CCCN(C3CCCCC3)C2)n1 (stereo not given) | 24.8
48 | Cc1noc(NC(=O)c2cccc(Br)c2)n1 | 88.2
49 | Cc1nccn1[C@@H]1CC[C@@H](NC(=O)CCCn2cccn2)[C@H]1O | 4.13
50 | CC(C)C1=NOC2(CCN(S(C)(=O)=O)CC2)C1 | -35.4

Row | SMILES | INHIBITION [%]
51 | Cc1cc(CC(C)NC(=O)c2n[nH]c3c2CCC3)n[nH]1 (stereo not given) | -56.2
52 | COc1cc(F)ccc1-c1cc(N)ccn1 | 49.6
53 | CCN1CCN(c2ccc(CNC(=O)c3cnn(C)c3C)cn2)CC1 | -15.5
54 | CCCNC(=O)COc1cc(C)c2c(C)nn(-c3ccc(C)cc3)c2n1 | 15.4
55 | CC(=O)N[C@@H]1CN(Cc2ccc(F)cc2F)C[C@H]1c1ccc(C)o1 | -14.1
56 | Cc1csc(C2CCCN(C(=O)c3c(C)nn4cccnc34)C2)n1 (stereo not given) | -2.53
57 | Cc1cc(CN(C)S(=O)(=O)N2CCCC2c2ccc(C)o2)no1 (stereo not given) | 31.9
58 | CCC(C)c1ccc(NC(=O)C2CCN(C(=O)COC)CC2)cc1 (stereo not given) | 16.6
59 | CC(C)c1ncncc1C(=O)N1CCN(Cc2cscn2)CC1 | 49.3
60 | CC(C)c1nc(C2CCCN(C(=O)c3ccc4nncn4c3)C2)no1 (stereo not given) | -43.6
61 | CCOCn1cc(NC(=O)C2CCN(S(C)(=O)=O)CC2)cn1 | 38.2
62 | c1ccc(CN2CC[C@@H]3O[C@H](COCc4ccncc4)CC[C@@H]32)nc1 | 14.8
63 | O=C(CC1CC1)N1CC[C@H]2OCC[C@@]2(COc2ncccc2F)C1 | -31.3
64 | COCCNC(=O)NC1CCN(c2cnn(C)c2)C1 (stereo not given) | 16
65 | Cc1c(C2SCC(=O)Nc3c2c(O)nn3C(C)C)cnn1C (stereo not given) | 13.1
66 | COCCN1CCCCC12CC(=O)N(c1ccccc1OC)C2 (stereo not given) | 93.7
67 | CC(C)C(C(=O)N1CCCN(Cc2cscn2)CC1)n1cncn1 (stereo not given) | -22.9
68 | CCCc1ccc(OCCNCc2ccco2)c(OC)c1 | 1.71
69 | Cc1cnc(N2CCOC(C(=O)NCc3ccccc3)C2)s1 (stereo not given) | 12.8
70 | Cc1c2ncn(CC(=O)c3ccccc3)c(=O)c2nn1C | 14.9
71 | O=C(Nc1ccc2c(c1)OCCO2)N1CCCC1c1ccco1 (stereo not given) | -0.87
72 | CN(CCSc1ccccc1)C(=O)c1cn2c(n1)CNCC2 | 66.5
73 | CCCOCC(=O)N1CCCN(Cc2csc(CC)n2)CC1 | 1.75
74 | COCCC1COC2(CCN(C(=O)c3ccsc3)CC2)C1 (stereo not given) | 57.9
75 | Cc1ccc(C)c(NC(=O)c2n[nH]c(-n3cnnc3)n2)c1 | 36.3
